Rows were chosen to be rich in hits. Some 1.1% of all compounds tested hit in one or more screens of this group.
Sa ugtP lethal = growth inhibition of S. aureus ugtP deletion strain; S. aureus RN4220 ugtP deletion, OD600 growth, 16 h; growth inhibition, % (test concentration not listed); actives 0.54% (n = 330,000); AID 1259309; in the data active = growth inhibition above about 68%;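 note: plate controls were untreated wells for no effect and antibiotic for full effect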
Sa RN4220 lethal = kills Staphylococcus aureus RN4220. S. aureus RN4220 growth, OD600, 16 h. inhibition, % (no concentration beside the values). actives 0.33% (n = 330,000). AID 1259311; in the data active = inhibition above about 85%;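 note: plate controls were untreated cells for no effect and reference antibiotic for full effect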
PriA SSB inh = inhibitors of Klebsiella pneumoniae PriA binding to SSB C-terminal tail; inhibition, % at 33 µM; actives 0.6% (n = 430,000); AlphaScreen SSBct-PriA binding, biotinylated peptide; in the data active = inhibition mostly above about 37%, no sharp cut-off; inactive = mostly below about 20%;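 note: plate controls were negative control peptide for no effect and reference peptide for full effect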
Mtb hypoxia inh = reduces hypoxia-regulated biosensor signal in M. tuberculosis; actives 0.1% (n = 300,000); fluorescence inhibition, % (no concentration beside the values); M. tuberculosis hypoxia-regulated fluorescent reporter, fluorescence; in the data active = fluorescence inhibition mostly above about 23%, no sharp cut-off; inactive = mostly below about 17%
The depositor's hits bear a star; x = no result given; ! = not active in a repeat.

SMILES | Sa ugtP lethal | Sa RN4220 lethal | PriA SSB inh | Mtb hypoxia inh
Cc1ccc2sc(N(CCN(C)C)C(=O)c3ccc4ccccc4c3)nc2c1C | -35 | -9 | 45*! | -9
O=c1[nH]c(=O)n(CC2CCCO2)c(O)c1C=C1C=Nc2ccccc21 (configuration not stated) | x | x | 2 | x
O=c1c(Cl)nc2cc(Cl)ccc2n1CCNc1ncc(C(F)(F)F)cc1Cl | 96* | 33 | -1 | x
COC(=O)C1=C(NC(=O)c2ccccc2I)CCS1 | x | x | 51* | x
COC1C=CO[C@@]2(C)Oc3c(C)c(O)c4c(O)c(c(C=NN5CCN(C)CC5)c(O)c4c3C2=O)NC(=O)C(C)=CC=CC(C)C(O)C(C)C(O)C(C)C(OC(C)=O)C1C (some centres not stated) | 97* | 98* | x | x
Cc1cccc(-n2c(O)c(C=NNc3nc4c(c(=O)n(C)c(=O)n4C)n3C)c(=O)[nH]c2=S)c1 | x | x | 56 | x
CSCc1cc(N(C)c2ccccc2)nc(-c2ccccc2)n1 | 88* | 0 | -5 | -4
COc1cc(C=NN(C)c2ccccc2)ccc1O | -9 | 3 | 31 | 11
O=[N+]([O-])c1ccccc1S(=O)(=O)N1CCc2ccccc21 | x | x | 39* | x
O=[N+]([O-])c1ccc(Cl)c(S(=O)(=O)NCCOc2cccc(C(F)(F)F)c2)c1 | x | x | 24 | x
COc1ccc(F)cc1S(=O)(=O)N1CCN(c2ccc(-c3ccccc3C)nn2)CC1 | x | x | 1 | x
CNC(=S)N=C(Nc1ccc(C)cc1)c1ccccc1 | 7 | -1 | 4 | 9
O=C(NCCSC1CCOCC1)c1ccsc1 | x | x | -8 | x
C=CCn1c(SCC(=O)Nc2scc(-c3ccc(C)o3)c2C(=O)OCC)nc2sc3c(c2c1=O)CCC(C)C3 (configuration not stated) | x | x | -8 | x
Cc1ccc(-n2nc(C)c(Sc3ccccc3[N+](=O)[O-])c2N)cc1 | 32 | -5 | 39* | -10
COCCN(Cc1ccncc1)C(=O)c1cccc(C(F)(F)F)c1 | x | x | -6 | x
CC(=O)Nc1ccc(C2=NNC(=Nc3cccc(S(=O)(=O)N(C)C)c3)SC2)cc1 | -2 | 4 | 53* | 10
CCOC(=O)c1c(NC(=S)NCCc2ccccc2)sc2c1CC(C(C)C)OC2 (configuration not stated) | 8 | 5 | 4 | -2
COc1cc(O)c(C(CCN2CCN(c3ccccc3)CC2)c2ccc3c(c2)OCO3)c(OC)c1 (configuration not stated) | -16 | 4 | 42* | -1
Cc1ccc(NS(=O)(=O)c2ccc3c(c2)NC(=O)CCS3)c(Br)c1 | 96* | 98* | -2 | 11
O=C(C[n+]1ccccc1)NN=Cc1ccc(Br)cc1 | 9 | 5 | -13 | 5
O=C(NCc1ccncc1)c1cccc(S(=O)(=O)N2CCc3ccccc32)c1 | 2 | 4 | 0 | 28*
O=C(NCc1cccc(Cl)c1)c1cccc(S(=O)(=O)N2CCCC2)c1 | -9 | -4 | -10 | -4
O=C(COc1ccc2ccccc2c1)Nc1ccc2c(c1)CN(C(=O)c1cccs1)CC2 | x | x | 0 | x
Cc1noc(C)c1CCC(=O)N1CCC(n2cc(-c3ccccc3)nn2)C1 (configuration not stated) | x | x | -15 | x
SMILES | Sa ugtP lethal | Sa RN4220 lethal | PriA SSB inh | Mtb hypoxia inh
O=C1NC(=S)SC1=Cc1ccc(Cl)cc1 | 99* | 95* | 0 | -3
O=C(c1ccc(Cl)cc1)C(CN1CCCC1)c1ccccc1 (configuration not stated) | 87* | 67 | 6 | 14
Cc1ccccc1OCC(=O)OCC(=O)c1ccc(OC(=O)c2ccccc2)cc1 | 3 | 4 | 67* | 0
CCOC(=O)Cc1csc(NC(=O)c2c(O)c3ccccc3n(CCC(C)C)c2=O)n1 | 100* | 96* | -2 | 19
Cc1csc(NC(=O)CSc2ncc(-c3ccccc3)[nH]2)n1 | -1 | 3 | 42*! | 4
COc1ccc(NC2=Nc3cccc4cccc2c34)cc1OC | -10 | 1 | 17 | -3
Cn1ccnc1SCC(=O)Nc1ccc(Oc2ccccc2)cc1 | 2 | -15 | 40* | 3
O=C(Nc1ccc([N+](=O)[O-])cc1)Nc1ccc(OC(F)F)c(Cl)c1 | 100* | 99* | -5 | -6
CCN(CC)C(=S)SCC(=O)Nc1c(Cl)cccc1Cl | x | x | -9 | x
O=[N+]([O-])c1ccc(O)c(C=NNc2nn[nH]n2)c1 | 87* | 95* | 99 | 1
Cc1ccc2nc(N(CCCN(C)C)C(=O)c3cc(-c4cccs4)nc4ccccc34)sc2c1 | -45 | 33 | 44* | 24
CC1(C)SC2C(NC(=O)C(N)c3ccc(O)cc3)C(=O)N2C1C(=O)O (configuration not stated) | 61 | 24 | x | 4
O=c1c(NCc2ccccc2Cl)nccn1-c1ccc2c(c1)OCO2 | x | x | 37* | x
COC(=O)c1ccc(-c2ccco2)n1Cc1ccccc1Cl | 85* | -1 | -4 | 13
COc1ccc(C(=O)NCCc2ccc3c(c2)CCCN3C)c(OC)c1 | x | x | 62* | x

Screening results deposited in PubChem by several laboratories.
